Experiment [1] addresses Bile acid receptor (Homo sapiens) (UniProt Q96RI1). Briefly: qHTS assay for small molecule antagonists of farnesoid X receptor signaling (AID 588526). Note: potency is the fitted concentration of half-maximal effect. The essentials:
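Concentration-response titrations were fitted to the Hill equation for half-maximal inhibition and maximal response, with data normalised to 50 uM chenodeoxycholic acid and DMSO control wells. Cells: FXR-UAS-bla HEK293T, dialyzed FBS.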
(In general: In qHTS, concentration-response curves come from the screen itself.)

Experiment [2] shares this target. Briefly: qHTS assay for small molecule agonists of farnesoid X receptor signaling (AID 588527).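 Note: series mostly up to about 77 µM; 0% = vehicle basal and 100% = reference agonist.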 Particulars: HEK293T FXR-UAS-bla, beta-lactamase ratio, 16 h; activation: stronger effect = higher value. The essentials:
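FXR-UAS-bla HEK293T cells (10% dialyzed FBS) preincubated 5-7 h at 37 C, then compounds at up to 92 uM for 16 h at 37 C. CCF4 beta-lactamase read-out after 2 h RT. Normalized to chenodeoxycholic acid (100 uM) and DMSO; Hill fit gave EC50 and efficacy.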

The nature of experiment [3]: qHTS assay for small molecule agonists of the antioxidant response element (ARE) signaling pathway (AID 651741; active = well fitted activation curve with a large enough effect in the signal ratio; the % refers to the signal ratio; note: potency is the fitted concentration of half-maximal effect; for activation: % of control where 0% means no effect). The essentials: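 ARE-bla HepG2 cells (beta-lactamase reporter under ARE control) were plated at 2,000 cells/well, preincubated 5 h at 37 C/5% CO2, then treated with DMSO-dissolved compounds for 16 h at 37 C; LiveBLAzer B/G FRET substrate added, fluorescence read after 2 h at room temperature.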

In experiment [4] the target is Androgen receptor (Homo sapiens) (UniProt P10275). Briefly: qHTS assay for small molecule agonists of androgen receptor signaling (AID 588515; active = well fitted curve in the direction sought with a large enough effect in the signal ratio, with a control signal flat; the % refers to the signal ratio; note: % is set by controls: 0 for no effect and ±100 for the full control effect). Conditions: AR-UAS-bla HEK293, beta-lactamase ratio, agonist 16 h; stronger effect = higher value. The essentials:
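EC50 and efficacy came from Hill fits of titrations (up to 92 uM) normalized to 30 nM R1881 as 100% and DMSO as 0%. Compound exposure was 16 h at 37 C on AR-UAS-bla HEK293 cells, with a 405/460/530 nm CCF4 fluorescence read.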

In experiment [5] the target is Vitamin D3 receptor (Homo sapiens) (UniProt P11473). Briefly: qHTS assay for small molecule antagonists of vitamin D receptor signaling (AID 588541).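 Note: receptor activated by calcitriol during compound treatment; series mostly up to about 77 µM; % is set by controls: 0 for no effect and ±100 for the full control effect.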 The essentials:
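VDR-UAS-bla HEK293T cells (2000/well, 2% charcoal-stripped FBS) were treated with titrated compounds plus 1-alpha,25-dihydroxyvitamin D3 (50 nM or 3 nM final) for 16 h at 37 C. CCF4 beta-lactamase fluorescence was read; Hill fits gave IC50.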

For experiment [6] the target is unchanged. Briefly: qHTS assay for small molecule agonists of vitamin D receptor signaling (AID 588543).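 Note: 0% = DMSO basal and 100% = reference agonist control.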 The essentials:
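β-lactamase reporter, VDR-UAS-bla HEK293T, agonist mode. Cells plated 5 h at 37 °C, compound titration 16 h at 37 °C, CCF4 dye 2 h RT, ratio 460/530 nm. Hill fit → EC50, efficacy vs 50 nM 1α,25-(OH)2D3.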

Experiment [7] in a line: qHTS assay for small molecule activators of the nuclear factor-kappa B (NF-kB) signaling pathway (AID 651749; active = well fitted activation curve with a large enough effect in the signal ratio; the % refers to the signal ratio; note: series mostly up to about 77 µM; % of control where 0% means no effect). Particulars: NF-kB-bla ME-180 cells, beta-lactamase FRET ratio, 16 h; activation: stronger effect = higher value. A digest of the protocol:
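ME-180 cells stably carrying a beta-lactamase reporter under an NF-kB response element were exposed to compound or DMSO vehicle for 16 hr at 37C, 5% CO2. Pathway activation was read by FRET, since reporter expression disrupts FRET.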

For experiment [8], the target named is Peroxisome proliferator-activated receptor gamma (Homo sapiens) (UniProt P37231). Briefly: qHTS assay for small molecule antagonists of peroxisome proliferator-activated receptor gamma signaling (AID 588537; active = well fitted inhibition curve with a large enough effect in the signal ratio, with a control signal flat, not every such curve was filed as active; the % refers to the signal ratio;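 note: reporter cells co-stimulated with 50 nM rosiglitazone agonist during compound treatment; % of control where 0% means no effect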). A digest of the protocol: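 PPAR-gamma-UAS-bla HEK293 cells (3000/well, 1% charcoal/dextran-stripped FBS) were preincubated 6-6.5 h at 37 C, given titrated compounds, then stimulated with 50 nM rosiglitazone for 16 h. Beta-lactamase activity was read with CCF4 dye; IC50 came from Hill fits.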
Peroxisome proliferator-activated receptor gamma (Homo sapiens), sequence (P37231 whole entry, looked up): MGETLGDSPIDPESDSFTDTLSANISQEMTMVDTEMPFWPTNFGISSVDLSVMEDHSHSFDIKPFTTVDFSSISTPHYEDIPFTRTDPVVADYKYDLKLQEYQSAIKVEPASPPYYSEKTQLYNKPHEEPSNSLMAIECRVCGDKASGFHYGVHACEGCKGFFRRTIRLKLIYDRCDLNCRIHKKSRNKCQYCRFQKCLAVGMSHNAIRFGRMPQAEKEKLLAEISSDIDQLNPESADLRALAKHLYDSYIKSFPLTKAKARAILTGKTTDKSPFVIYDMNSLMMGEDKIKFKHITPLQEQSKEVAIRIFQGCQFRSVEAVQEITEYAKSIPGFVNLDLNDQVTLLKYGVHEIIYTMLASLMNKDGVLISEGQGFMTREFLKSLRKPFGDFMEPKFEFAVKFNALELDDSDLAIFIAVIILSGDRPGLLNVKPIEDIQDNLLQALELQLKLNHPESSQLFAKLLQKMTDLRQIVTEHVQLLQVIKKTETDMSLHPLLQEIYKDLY

The nature of experiment [9]: qHTS assay for small molecule agonists of retinoid X receptor alpha signaling (AID 588544). Conditions: HEK293T RXRa-UAS-bla, beta-lactamase reporter, 18 h; 530 nm emission.
Experiment [10] is described as follows: qHTS assay for small molecule activators of the human pregnane X receptor (PXR) signaling pathway (AID 720659; call rule not given here; note: 0% is about no effect).
Experiment [11] has as its target Androgen receptor (Homo sapiens) (UniProt P10275). The experiment in a line: qHTS assay for small molecule antagonists of androgen receptor signaling (AID 588516; active = well fitted curve in the direction sought with a large enough effect in the signal ratio, with a control signal flat, not every such curve was filed as active; the % refers to the signal ratio; note: % is set by controls: 0 for no effect and ±100 for the full control effect). The essentials: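 HEK293 AR-UAS-bla cells, 10% dialyzed FBS medium; cpd titration + R1881 10 nM final, 16 h 37 C; CCF4 2 h RT; FRET ratio; IC50/efficacy via Hill fit.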

Records with an inconclusive call do not appear. Active and inactive are the calls of the source. Unless noted, calls come from the whole dose curve.

Androgen receptor (Homo sapiens), sequence (P10275 whole entry, looked up): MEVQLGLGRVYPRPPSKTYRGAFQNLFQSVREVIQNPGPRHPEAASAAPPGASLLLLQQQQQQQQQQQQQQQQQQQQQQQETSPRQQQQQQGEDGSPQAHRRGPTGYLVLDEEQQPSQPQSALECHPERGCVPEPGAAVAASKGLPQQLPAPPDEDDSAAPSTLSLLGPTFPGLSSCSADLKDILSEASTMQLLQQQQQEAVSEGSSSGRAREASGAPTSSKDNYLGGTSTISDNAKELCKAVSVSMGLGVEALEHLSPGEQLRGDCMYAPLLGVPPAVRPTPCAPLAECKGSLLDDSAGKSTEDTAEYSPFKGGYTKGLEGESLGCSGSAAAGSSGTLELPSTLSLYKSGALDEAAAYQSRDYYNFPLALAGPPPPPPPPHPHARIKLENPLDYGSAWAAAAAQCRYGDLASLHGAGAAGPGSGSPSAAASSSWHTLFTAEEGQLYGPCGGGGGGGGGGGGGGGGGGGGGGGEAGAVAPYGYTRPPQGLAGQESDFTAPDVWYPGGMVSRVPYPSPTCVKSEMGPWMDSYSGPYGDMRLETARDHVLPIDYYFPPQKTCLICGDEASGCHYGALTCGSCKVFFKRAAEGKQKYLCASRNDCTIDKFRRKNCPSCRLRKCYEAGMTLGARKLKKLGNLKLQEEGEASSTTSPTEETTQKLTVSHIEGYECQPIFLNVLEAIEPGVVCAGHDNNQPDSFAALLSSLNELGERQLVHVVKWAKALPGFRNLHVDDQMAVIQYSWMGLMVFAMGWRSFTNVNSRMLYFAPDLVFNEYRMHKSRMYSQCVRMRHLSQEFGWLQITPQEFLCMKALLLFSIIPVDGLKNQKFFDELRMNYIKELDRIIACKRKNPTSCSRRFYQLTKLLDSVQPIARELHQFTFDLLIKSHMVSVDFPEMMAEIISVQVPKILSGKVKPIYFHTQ
Vitamin D3 receptor (Homo sapiens), sequence (P11473 whole entry, looked up): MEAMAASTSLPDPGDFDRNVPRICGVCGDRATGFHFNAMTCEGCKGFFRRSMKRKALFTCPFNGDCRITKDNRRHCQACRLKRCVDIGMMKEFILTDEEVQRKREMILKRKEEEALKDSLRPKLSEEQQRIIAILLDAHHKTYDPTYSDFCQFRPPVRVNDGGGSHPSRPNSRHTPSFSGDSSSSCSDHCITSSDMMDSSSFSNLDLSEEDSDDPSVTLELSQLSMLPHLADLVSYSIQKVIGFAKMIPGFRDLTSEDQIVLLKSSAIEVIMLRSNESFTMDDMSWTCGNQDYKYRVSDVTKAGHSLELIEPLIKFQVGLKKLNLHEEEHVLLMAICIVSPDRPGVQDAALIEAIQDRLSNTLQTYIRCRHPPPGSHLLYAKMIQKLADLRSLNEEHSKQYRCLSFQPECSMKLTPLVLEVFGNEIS
Bile acid receptor (Homo sapiens), sequence (Q96RI1 whole entry, looked up): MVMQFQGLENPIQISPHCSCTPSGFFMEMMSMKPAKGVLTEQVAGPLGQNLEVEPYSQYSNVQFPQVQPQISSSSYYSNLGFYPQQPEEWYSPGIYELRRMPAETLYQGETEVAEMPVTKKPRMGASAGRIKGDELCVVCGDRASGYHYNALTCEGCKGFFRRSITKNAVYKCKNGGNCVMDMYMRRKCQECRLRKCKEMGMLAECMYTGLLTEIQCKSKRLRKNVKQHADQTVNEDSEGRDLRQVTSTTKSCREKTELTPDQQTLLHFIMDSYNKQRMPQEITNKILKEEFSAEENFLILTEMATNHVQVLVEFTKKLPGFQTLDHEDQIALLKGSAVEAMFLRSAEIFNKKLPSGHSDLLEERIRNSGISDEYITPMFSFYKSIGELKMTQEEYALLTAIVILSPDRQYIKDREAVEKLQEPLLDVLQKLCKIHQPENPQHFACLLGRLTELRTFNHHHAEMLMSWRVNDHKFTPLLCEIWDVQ

As to `CC(C)(C)[C@@H](O)/C(=C\c1ccc(Cl)cc1Cl)n1cncn1`, the values for the Potency in experiment [1] and in experiment [3] were 44.7 µM (active) and 68.6 µM (active), respectively. Besides, the activation in [2] was 0.6% (inactive).

`CC(C)Oc1cc(-n2nc(C(C)(C)C)oc2=O)c(Cl)cc1Cl`: the results for the activation in experiment [4], in experiment [2] and in experiment [7] were -15% (inactive), 1.08% (inactive) and 1.16% (inactive), respectively. In [5], the Potency result is “inactive”. Besides, the call in experiment [6] was inactive. Besides, in experiment [3], the Potency was 61.1 µM (active).

Regarding `CCCCCCCCCCCCCCC(Br)C(=O)O` (stereo not drawn), the Potency entry in [1], in experiment [8] and in experiment [5] was “inactive” each time. The activation in [2] was 4.69% (inactive). Further, the molecule was called inactive in [6] and in experiment [10]. For the same molecule, in experiment [9], the max response is -6.32%. Further, the Potency in [3] is 21.7 µM (active).

As for `CNC(=O)Oc1cc(C)c(SC)c(C)c1`, the activation in experiment [4] is 1.32% (inactive); in experiment [2], 5.14% (inactive); in [7], -0.568% (inactive). Further, the Potency result in experiment [11], in experiment [8] and in [5] was “inactive” each time. For the same molecule, the molecule was classed as inactive in experiment [6]. In experiment [3], the Potency is 27.3 µM (active).

`COP(=O)(OC)SCn1c(=O)oc2cc(Cl)cnc21`: the results for the activation in [4] and in experiment [7] were 7.35% (inactive) and -1.51% (inactive), respectively. For the same molecule, the Potency entry in experiment [11] was “inactive”. The Potency in [3] is 27.3 µM (active). Besides, the outcome in experiment [10] was inactive.

On to `CNC(=O)O/N=C/C(C)(C)S(C)(=O)=O`, for which the results for the activation in experiment [4] and in experiment [7] were 1.32% (inactive) and -1.23% (inactive), respectively. Besides, in experiment [9], the max response was -16.6%. Besides, the call in [10] was inactive.

On to `CCSCCSP(=O)(OC)OC`, for which the results for the activation in experiment [4] and in [7] were -9.34% (inactive) and -0.99% (inactive), respectively. Further, the Potency result in experiment [11], in experiment [1] and in experiment [8] was “inactive” in each case. In addition, the outcome in experiment [6] and in experiment [10] was inactive. Further, in experiment [9], the max response turned out to be 1.71%.

For `COc1cc(OC)nc(NC(=O)NS(=O)(=O)c2ncccc2C(F)(F)F)n1`, the values for the activation in [4], in experiment [2] and in experiment [7] were 3.3% (inactive), -0.618% (inactive) and -0.0953% (inactive), respectively. The Potency result in [11], in experiment [1], in [8] and in [5] was “inactive” throughout. Besides, the max response in [9] is -4.69%. Also, in [10], the result was inactive.

With `CCOc1nc(F)cc2nc(S(=O)(=O)Nc3c(Cl)cccc3Cl)nn12`, the Potency entry in experiment [1], in [8] and in experiment [5] was “inactive” in each case. For the same molecule, the activation is -0.748% (inactive) in [2] and 0.211% (inactive) in experiment [7]. Besides, the result in experiment [6] and in [10] was inactive. Besides, in experiment [9], the max response is 3.57%.

With `CCCCC(O)(Cn1cncn1)c1ccc(Cl)cc1Cl` (stereo not drawn), the activation in experiment [4] is -10.4% (inactive); in experiment [2] it was -2.88% (inactive); in experiment [7], 0.388% (inactive). The Potency result in [1] is “inactive”. Also, the outcome in [6] was inactive.

Regarding `CCOP(N)(=O)Oc1ccc(SC)c(C)c1` (stereo not drawn), the activation in experiment [4] is -2.98% (inactive). In addition, the Potency entry in [11], in experiment [1] and in experiment [8] was “inactive” each time. Further, the molecule was classed as inactive in [6]. For the same molecule, in experiment [9], the max response was -16.6%.

For the molecule `Clc1ccc(-c2cc(Cl)c(Cl)cc2Cl)cc1Cl`, the activation in experiment [4] is -4.76% (inactive); in experiment [2] it was 4.78% (inactive); in experiment [7], 5.08% (inactive). Also, the Potency result in experiment [8] and in [5] was “inactive” in each case. In addition, in [10], the outcome was inactive.

For the molecule `CCSC(=O)N(CC)C1CCCCC1`, the Potency result in [1], in experiment [8] and in [5] was “inactive” each time. The activation in [2] is -3.64% (inactive); in [7], 1.91% (inactive). For the same molecule, the call in experiment [6] and in [10] was inactive. Further, the max response in [9] is -3.68%.

Turning to `CCOP(=S)(OCC)SCCl`, the activation in experiment [4] was 5.88% (inactive); in [7] it was -1.72% (inactive). For the same molecule, the Potency entry in experiment [11], in experiment [1] and in experiment [3] was “inactive” in each case. Also, the outcome in experiment [6] and in experiment [10] was inactive.

Turning to `CC(C)CCCCCCOC(=O)c1ccccc1C(=O)OCCCCCCC(C)C`, the activation is 13.4% (inactive) in experiment [4], 0.284% (inactive) in experiment [2] and 2.38% (inactive) in [7]. For the same molecule, the Potency result in [11], in experiment [1], in experiment [5] and in experiment [3] was “inactive” throughout. Further, the result in [6] and in experiment [10] was inactive. The max response in experiment [9] was -16.4%.

As to `CC(C)=CC1[C@H](C(=O)OCc2cccc(Oc3ccccc3)c2)C1(C)C` (stereo partly drawn), the Potency entry in experiment [1] and in experiment [5] was “inactive” in each case. For the same molecule, in experiment [2], the activation is -3.66% (inactive). For the same molecule, the molecule was called inactive in experiment [6]. In addition, the max response in [9] is -6.27%.

As for `CCc1cc(C)cc(CC)c1-c1c(OC(=O)C(C)(C)C)n2n(c1=O)CCOCC2`, the Potency result in [1], in [8] and in experiment [3] was “inactive” throughout. Moreover, the activation was 2.69% (inactive) in [2] and -1.54% (inactive) in [7].

On to `O=[N+]([O-])Nc1nccn1Cc1ccc(Cl)nc1`, for which the activation in [4] is 20.9% (inactive). Further, the Potency entry in experiment [11], in [1] and in experiment [8] was “inactive” throughout. Further, the molecule was classed as inactive in [10].

On to `Nc1cccc(Cl)c1Cl`, for which the Potency entry in [11], in experiment [1], in experiment [8], in experiment [5] and in [3] was “inactive” in each case. Moreover, the outcome in [6] and in experiment [10] was inactive. Moreover, the max response in experiment [9] was -11.4%. The activation in experiment [7] was -2.53% (inactive).

For `O=C1c2ccccc2C(=O)C1C(=O)C(c1ccccc1)c1ccc(Cl)cc1` (stereo not drawn), in experiment [4], the activation was -4.67% (inactive). The Potency result in experiment [5] was “inactive”. For the same molecule, in experiment [6], the outcome was inactive. The max response in experiment [9] was -4.27%.

Take `O=C(O)C1(O)c2ccccc2-c2ccc(Cl)cc21` (stereo not drawn): the activation in experiment [4] was -1.34% (inactive); in experiment [2], 8.73% (inactive); in [7], 3.02% (inactive). For the same molecule, the result in experiment [6] and in [10] was inactive.

For the molecule `O=C(Nc1ccccc1)Nc1ccnc(Cl)c1`, the activation in experiment [4] is 10.1% (inactive); in experiment [2], -3.44% (inactive); in experiment [7], -0.762% (inactive). The Potency entry in experiment [11], in experiment [1], in experiment [8] and in [5] was “inactive” in each case. For the same molecule, the molecule was called inactive in [6].

Consider `CCCCOCCOC(C)=O`, for which the Potency entry in experiment [1], in experiment [8] and in [5] was “inactive” each time. The activation in [2] was 1.59% (inactive). Besides, the result in experiment [6] and in experiment [10] was inactive. The max response in [9] is -13.2%.

For the molecule `CC(C)C1(C)N=C(c2nc3ccccc3cc2C(=O)O)NC1=O` (stereo not drawn), the Potency result in [1], in experiment [8] and in experiment [5] was “inactive” in each case. Moreover, in experiment [6], the molecule was classed as inactive. The max response in [9] came out at 5.36%. The activation in experiment [7] is -0.622% (inactive).

Regarding `CCOP(=S)(OCC)SCSP(=S)(OCC)OCC`, in experiment [8], the Potency entry is “inactive”. The molecule was classed as inactive in experiment [6]. In experiment [7], the activation was -2.5% (inactive).
